SMILES strings stand for the structures.

The test is described as follows: small-molecule binders of probe aNOTCH2, primary screen, biochemical, small-molecule microarray, 635/667 nm fluorescence (AID 1121).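 Note: score merges feature fluorescence read at 667 nm with its signal to noise.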 The settings on record: higher = more signal.
For `C=CCNC(=O)[C@H]1[C@@H]2C(=O)O[C@@H](c3ccccc3)[C@@H](c3ccccc3)N2[C@@H](c2ccc(O)cc2)[C@]12C(=O)Nc1ccc(C#CC3=CCCCC3)cc12`, the composite z-score was 0.23.

Turning to `COC(=O)[C@@]1(Cc2ccccc2)[C@H]2c3cc(C(=O)N4CCCC4)n(Cc4ccc(C(F)(F)F)nc4)c3C[C@H]2CN1C(=O)c1ccccc1`, the composite z-score was 0.292.

Compound `O=C1OCCC/C=C\[C@H]2OC34C=CCN(Cc5ccccc5)C(=O)[C@H]3N(CCCCCO)C(=O)[C@@H]4C12` (stereo not given in full) showed a composite z-score of -0.112.

Regarding `CN(C)CCCNC(=O)[C@@]1(Cc2ccccc2I)c2ccccc2C(=O)N(Cc2ccccc2)[C@H]1c1ccc(CO)cc1`, the composite z-score is -0.247.

`COC(=O)c1c(CC[C@@H](CO)NC(=O)N[C@@H](Cc2ccccc2)Cn2cc(-c3cncn3C)nn2)oc(C(C)=O)c1C(=O)OC` registered a composite z-score of -0.144.

Compound `CC(c1ccccc1)C(O)C1C=CC2C(=O)N(c3ccccc3)C(=O)C2N1Nc1ccc(C#N)cc1` (stereo not given) yielded a composite z-score of -0.0062.

As to `CC(=O)c1ccc(C(O)C2C=CC3C(=O)N(C)C(=O)C3N2NC(=O)OC(C)(C)C)cc1` (stereo not given), the composite z-score was determined as 0.119.

In turn, `C=CCC(OC(C)=O)[C@@H]1[C@@H](N(Cc2ccc(-c3ccccc3)cc2)C(=O)c2cccc3ccccc23)c2cc(OCCCO)ccc2N1C(=O)c1ccc2ccccc2c1` (stereo not given in full) came in with a composite z-score of -0.0368.

On to `COC(=O)[C@@H]1N=C(c2ccc(OCCCO)cc2)O[C@@H]1c1ccccc1CN=[N+]=[N-]`, for which the composite z-score is -0.0162.

Compound `CCOC(=O)C1=CC[C@@H](c2ccccc2)N(S(=O)(=O)c2ccc(C)cc2)[C@H]1C#N` gave a composite z-score of 0.0362.

In the case of `CC#CCO[Si](C#CCCCCCC)(C(C)C)C(C)C`, the composite z-score was -0.192.

For the compound `C=CCC(OC(C)=O)[C@@H]1[C@@H](N(Cc2ccc(-c3ccccc3)cc2)C(=O)c2ccc(C)cc2)c2cc(OCCCO)ccc2N1C(=O)c1ccc2ccccc2c1` (stereo not given in full), the composite z-score was -0.127.

`COc1ccc(C(O)C2C=CC3C(=O)N(C)C(=O)C3N2Nc2ccc([N+](=O)[O-])cc2[N+](=O)[O-])cc1OCc1ccccc1` (stereo not given): the composite z-score was 0.29.

The compound `CN1C(=O)C2C=CC(C(O)c3ccc(-c4ccccc4)s3)N(Nc3ccccc3)C2C1=O` (stereo not given) displayed a composite z-score of 0.135.

The compound `N#Cc1ccc(C(O)C2C=CC3C(=O)NC(=O)C3N2Nc2ccccn2)cc1` (stereo not given) showed a composite z-score of -0.0907.

As to `CCCC=C(CCC)[C@@H](NC(=O)c1ccco1)c1ccc(C(=O)OC)cc1`, the composite z-score is -0.0222.

`COc1ccc([Si](C)(C)[C@@H]2[C@@H](CC(=O)N(CCO)Cc3ccccc3)O[C@]3(C(=O)N(Cc4ccc(N5CCC5=O)cc4)c4ccccc43)[C@H]2C)cc1` showed a composite z-score of -0.218.

The compound `Cc1ccc(F)cc1S(=O)(=O)N[C@@H]1CCN(Cc2ccc3[nH]ccc3c2)C1` gave a composite z-score of -0.176.

`C=C(/C(=C/C[C@H](OC(=O)c1ccncc1)c1ccccc1OCCO)c1cc(C(=O)OC)ccc1OC)C(C)C` came in with a composite z-score of -0.102.

For the compound `CCOC(=O)C1=CC[C@@H](c2ccc(F)cc2)N(S(=O)(=O)c2ccc(C)cc2)[C@H]1c1ccc([N+](=O)[O-])cc1`, the composite z-score is -0.14.

The compound `C=CC[C@@]1(C(=O)N(C)C)N=C(c2ccc(OCCCO)cc2)O[C@@H]1c1ccccc1` returned a composite z-score of 0.182.

`CC(C)C(=C=CC[C@@H](O)c1cccc(OCCO)c1)CCO` yielded a composite z-score of -0.0519.

For `[N-]=[N+]=NCc1ccccc1C[C@]1(C(=O)N2CCOCC2)N=C(c2ccc(OCCCO)cc2)O[C@H]1c1ccccc1CN=[N+]=[N-]`, the composite z-score was determined as 0.502.

`COc1ccc(NN2C(C(O)c3cc(C(F)(F)F)cc(C(F)(F)F)c3)C=CC3C(=O)N(C4CCCCC4)C(=O)C32)cc1` (stereo not given) returned a composite z-score of 0.659.

On to `CC=CC(O)C1C=CC2C(=O)N(C)C(=O)C2N1NC(=O)OC(C)(C)C` (stereo not given), for which the composite z-score is -0.173.

`[N-]=[N+]=NCc1ccccc1[C@@H]1OC(c2ccc(OCCCO)cc2)=N[C@]1(Cc1ccccc1)C(=O)NCc1ccccc1` had a composite z-score of -0.0349.

Consider `COCCOC(=O)N1C(=O)[C@@]2(c3cc(C#CCCO)ccc31)[C@H](C(=O)N1CCc3cc(OC)c(OC)cc3C1)[C@H]1C(=O)O[C@H](c3ccccc3)[C@H](c3ccccc3)N1[C@@H]2c1ccccc1OCCO`, for which the composite z-score is 0.0401.

Turning to `C=CCOC(=O)[C@@H]1[C@H]2C(=O)O[C@H](c3ccccc3)[C@H](c3ccccc3)N2[C@H](c2ccc(OCCOC(=O)[C@H]3C[C@H]4C(=O)NCC(=O)N4[C@H]3c3ccc(O)cc3)cc2)[C@@]12C(=O)Nc1ccc(I)cc12`, the composite z-score is -0.117.

Consider `C=CCC(OC(C)=O)[C@@H]1[C@@H](N(Cc2cc3ccccc3o2)C(=O)Cc2ccc(OC)cc2)c2cc(OCCCO)ccc2N1C(=O)Cc1ccc2ccccc2c1` (stereo not given in full), for which the composite z-score was -0.0424.

Consider `C[C@H]1C2[C@H](Cc3ccccc3)NC(=O)[C@]23C(=O)NCC(=O)N2CCC[C@H]2C(=O)NC/C=C\C/C=C/C3[C@@H]2O[C@]12C` (stereo not given in full), for which the composite z-score is -0.176.

Turning to `COC(=O)C1=CC(CCCO)=CC(C2CC2)N(Cc2cccc(OC(F)(F)F)c2)C=C1C(=O)OC` (stereo not given), the composite z-score is -0.138.

In turn, `CCCCC(O)C1C=CC2C(=O)NC(=O)C2N1Nc1ccccn1` (stereo not given) displayed a composite z-score of 0.0377.

Take `CCCCC(=C=CC[C@H](O)c1ccc(OCCO)cc1)C[C@H](O)c1ccccn1`: the composite z-score was -0.0614.

As for `CC(C)CNC(=O)[C@@H]1c2ccccc2C(=O)N(CC23CC4CC(CC(C4)C2)C3)[C@H]1c1ccc(CO)cc1`, the composite z-score is -0.14.

For the compound `CCN(CC)c1ccc(N2CC=CC34O[C@@H]5C=CCOC(=O)[C@@H]5[C@H]3C(=O)N(CCCO)[C@@H]4C2=O)cc1` (stereo not given in full), the composite z-score is -0.14.

(Values after PubChem BioAssay.)
